Results from PubChem BioAssay (NCI).
Where “and” joins values, the source holds several entries; their conditions need not be identical. Equal values may be shown once. The panel holds about 79,000 compounds, 15% with a hit somewhere; the sample as a whole holds those more often. Some structures have more than one record in an assay (separate samples or runs), and their calls can disagree. Calls of active or inactive are those of the source. No stated cut-off is given here; in the data, active means growth inhibition above about 70%; inactive means the rest.

Experiment: NCI Yeast Anticancer Drug Screen. Data for the sgs1 mgt1 strain (AID 161);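 further: 0% = growth of cultures given vehicle only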
Details: S. cerevisiae sgs1 mgt1 strain, at 5.0 µM (retest, dose inferred, filed as 0.5), stronger effect = higher value
Outline: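 Inhibition of yeast growth, normalised to vehicle-treated controls, is reported for a strain bearing genetic alterations in DNA damage repair.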
In the case of O=C1/C(=C/c2ccccc2)CCCC1CN1CCCCC1 (stereo not drawn), the growth inhibition is reported as 40% (inactive). For C#CCN(Cc1ccc2nc(N)[nH]c(=O)c2c1)c1ccc(C(=O)NC(CCC(=O)O)C(=O)O)cc1 (stereo not drawn), the growth inhibition was 20% (inactive) and 3% (inactive). For CCOC1(c2cccc([N+](=O)[O-])c2)c2ccccc2Oc2ccccc21, the growth inhibition was 26% (inactive). In the case of O=C(O)CNC(=S)Nc1ccccc1, the growth inhibition is reported as -9% (inactive). With N/C(=N/N=C/c1cc(Br)cc(Br)c1O)NO the growth inhibition was 10% (inactive). In the case of C[Si](C)(C)/C=C/CCNC(C#N)c1ccccc1 (stereo not drawn), the growth inhibition is reported as -12% (inactive). For CCCCCCCCCCCCCCCCOP(=O)(O)OCC(N)C(=O)O (stereo not drawn), the growth inhibition was -13% (inactive). With CC1=C(C(=O)NCc2ccccc2)C(c2ccccc2)C(C(=O)NCc2ccccc2)=C(C)N1 the growth inhibition was -1% (inactive). In the case of O=[N+]([O-])c1cc(S(=O)(=O)Nc2ccccc2)ccc1Nc1ccccc1, the growth inhibition is reported as 2% (inactive). In the case of COc1cc2ccnc(-c3c4ccccc4c(N)c4c(OC)c(OC)ccc34)c2cc1OC, the growth inhibition is reported as 24% (inactive). In the case of CCOC(=O)C(Br)C(Br)c1ccccc1Cl (stereo not drawn), the growth inhibition is reported as 46% (inactive). For CCOC(=O)C1=C(C)NC(C)=C(C(=O)OCCNC(=O)c2ccc(N=[N+]=[N-])cc2)C1c1ccccc1C(F)(F)F (stereo not drawn), the growth inhibition was 5% (inactive). With Cc1cc(C)c(NC(=S)NC(=O)c2ccccc2)cc1C the growth inhibition was -7% (inactive). For CNCCCNc1c2ccccc2nc2cccc([N+](=O)[O-])c12, the growth inhibition was 87% (active). In the case of COc1c(O)c(C=O)c(Br)c(C=O)c1O, the growth inhibition is reported as 16% (inactive). In the case of Cc1c(C)c(C)c(CSC(=N)N)c(C)c1C, the growth inhibition is reported as -4% (inactive). In the case of O=C(CSC(=S)N1CCCCC1)Nc1nc2c(s1)CCCC2, the growth inhibition is reported as 17% (inactive). With CNC(=O)OCc1c(COC(=O)NC)c(-c2ccc(Cl)cc2)n2c1CCC2 the growth inhibition was 33% (inactive). With CC(=O)OC1CC2C(C)(C)C(=O)C=C[C@]2(C)C2CCC3(C)C(=CCC3[C@H](CO)C[C@H](O)C(=O)C(C)(C)O)[C@]12C (stereo partly drawn) the growth inhibition was 35% (inactive). In the case of CCCCCCOC(=O)NCCOC(=O)Nc1ccccc1, the growth inhibition is reported as 12% (inactive). For C[C](C)(C)[Ge]([O][Ge]([c]1ccccc1)[c]1ccccc1)([O][Ge]([c]1ccccc1)[c]1ccccc1)[C](C)(C)C, the growth inhibition was 19% (inactive). For CCc1c(Cl)c(C)cc(O)c1Cl, the growth inhibition was -26% (inactive). For Cc1nc(Nc2ccccc2[N+](=O)[O-])sc1C(=O)CC(=O)C(=O)Nc1c(C(C)C)cccc1C(C)C, the growth inhibition was 7% (inactive). For O=[N+]([O-])c1cccc2nc3ccccc3c(NCCCn3ccnc3[N+](=O)[O-])c12, the growth inhibition was 54% (inactive). For CCCCCCC(O)CNCc1ccnc2ccc(OC)cc12 (stereo not drawn), the growth inhibition was 23% (inactive). In the case of Cc1c2cccc(Sc3ccccc3)c2c2c3c(cccc13)[S+](c1ccccc1)C2 (stereo not drawn), the growth inhibition is reported as 18% (inactive). With C=C1CCC(O)C/C1=C/C=C1\CCCC2(C)C1CCC2C(C)CCCC(C)C (stereo not drawn) the growth inhibition was 6% (inactive). With NC1=NNC2(C(N)=N1)c1ccccc1-c1ccccc12 the growth inhibition was -9% (inactive). With COc1cc2cc3c4cc(OC)c(OC)cc4cc[n+]3c(C)c2cc1OC the growth inhibition was -28% (inactive). In the case of COC(=O)NC1C(C)OC(OC2C/C=C(/C)C3C=CC4C(OC5CC(OC6CC(O)C(OC7CC(O)C(OC)C(C)O7)C(C)O6)C(O)C(C)O5)C(C)CC(C)C4C3(C)/C(O)=C3\C(=O)OC4(CC(C)C(CO)=CC4/C=C\2C)C3=O)CC1(C)[N+](=O)[O-] (stereo not drawn), the growth inhibition is reported as 13% (inactive). For O=C1CSC(c2cccc(Cl)c2)N1c1ccc(-c2ccc(-n3c(-c4ccccc4)nc4ccccc4c3=O)cc2)cc1 (stereo not drawn), the growth inhibition was 8% (inactive). With CCOC(=O)C(C(=O)OCC)=P(c1ccccc1)(c1ccccc1)c1ccccc1 the growth inhibition was -10% (inactive). In the case of COc1ccc(N=CN(C)C)c(C)c1, the growth inhibition is reported as -4% (inactive). For Cc1cc(S(=O)(=O)Nc2nnc3cnc4ccccc4n23)c(S)cc1Cl, the growth inhibition was -1% (inactive). In the case of O=C(Oc1ccc2c(c1)CN(Cc1ccccc1)CO2)c1ccccc1, the growth inhibition is reported as 19% (inactive). In the case of CN(C)[C@@H]1C(=O)C(C(N)=O)=C(O)[C@@]2(O)C(=O)C3=C(O)c4c(O)cccc4C[C@H]3C[C@@H]12, the growth inhibition is reported as 23% (inactive). For O=[N+]([O-])c1ccc2c(c1)/C(=N/N=C1c3ccccc3Cc3ccccc31)c1cc([N+](=O)[O-])cc([N+](=O)[O-])c1-2, the growth inhibition was 75% (active). With Cc1nc2c(Br)cc(Br)cc2c(=O)n1-c1ccccc1NC1OCC(O)C(O)C1O (stereo not drawn) the growth inhibition was 12% (inactive) and 11% (inactive). For Cc1cc(N(CCOS(C)(=O)=O)CCOS(C)(=O)=O)ccc1C=Nc1ccc(-c2nc(Cc3ccccc3)sc2C)cc1, the growth inhibition was 23% (inactive) and 3% (inactive).

Same assay, conditions: S. cerevisiae sgs1 mgt1 strain, at 50.0 µM (retest, dose inferred, filed as 5.0), stronger effect = higher value
In the case of O=C1/C(=C/c2ccccc2)CCCC1CN1CCCCC1 (stereo not drawn), the growth inhibition is reported as 80% (active). With C#CCN(Cc1ccc2nc(N)[nH]c(=O)c2c1)c1ccc(C(=O)NC(CCC(=O)O)C(=O)O)cc1 (stereo not drawn) the growth inhibition was 62% (inactive) and 82% (active). In the case of CCOC1(c2cccc([N+](=O)[O-])c2)c2ccccc2Oc2ccccc21, the growth inhibition is reported as 60% (inactive). For O=C(O)CNC(=S)Nc1ccccc1, the growth inhibition was 91% (active). For N/C(=N/N=C/c1cc(Br)cc(Br)c1O)NO, the growth inhibition was 99% (active). With C[Si](C)(C)/C=C/CCNC(C#N)c1ccccc1 (stereo not drawn) the growth inhibition was 97% (active). In the case of CCCCCCCCCCCCCCCCOP(=O)(O)OCC(N)C(=O)O (stereo not drawn), the growth inhibition is reported as 99% (active). For CC1=C(C(=O)NCc2ccccc2)C(c2ccccc2)C(C(=O)NCc2ccccc2)=C(C)N1, the growth inhibition was 82% (active). In the case of O=[N+]([O-])c1cc(S(=O)(=O)Nc2ccccc2)ccc1Nc1ccccc1, the growth inhibition is reported as 91% (active). For COc1cc2ccnc(-c3c4ccccc4c(N)c4c(OC)c(OC)ccc34)c2cc1OC, the growth inhibition was 24% (inactive). For CCOC(=O)C(Br)C(Br)c1ccccc1Cl (stereo not drawn), the growth inhibition was 99% (active). With CCOC(=O)C1=C(C)NC(C)=C(C(=O)OCCNC(=O)c2ccc(N=[N+]=[N-])cc2)C1c1ccccc1C(F)(F)F (stereo not drawn) the growth inhibition was 51% (inactive). In the case of Cc1cc(C)c(NC(=S)NC(=O)c2ccccc2)cc1C, the growth inhibition is reported as 41% (inactive). For CNCCCNc1c2ccccc2nc2cccc([N+](=O)[O-])c12, the growth inhibition was 96% (active). In the case of COc1c(O)c(C=O)c(Br)c(C=O)c1O, the growth inhibition is reported as 96% (active). For Cc1c(C)c(C)c(CSC(=N)N)c(C)c1C, the growth inhibition was 100% (active). In the case of O=C(CSC(=S)N1CCCCC1)Nc1nc2c(s1)CCCC2, the growth inhibition is reported as 87% (active). With CNC(=O)OCc1c(COC(=O)NC)c(-c2ccc(Cl)cc2)n2c1CCC2 the growth inhibition was 69% (inactive). With CC(=O)OC1CC2C(C)(C)C(=O)C=C[C@]2(C)C2CCC3(C)C(=CCC3[C@H](CO)C[C@H](O)C(=O)C(C)(C)O)[C@]12C (stereo partly drawn) the growth inhibition was 93% (active). With CCCCCCOC(=O)NCCOC(=O)Nc1ccccc1 the growth inhibition was 10% (inactive). With C[C](C)(C)[Ge]([O][Ge]([c]1ccccc1)[c]1ccccc1)([O][Ge]([c]1ccccc1)[c]1ccccc1)[C](C)(C)C the growth inhibition was 80% (active). For CCc1c(Cl)c(C)cc(O)c1Cl, the growth inhibition was 46% (inactive). In the case of Cc1nc(Nc2ccccc2[N+](=O)[O-])sc1C(=O)CC(=O)C(=O)Nc1c(C(C)C)cccc1C(C)C, the growth inhibition is reported as 11% (inactive). In the case of O=[N+]([O-])c1cccc2nc3ccccc3c(NCCCn3ccnc3[N+](=O)[O-])c12, the growth inhibition is reported as 94% (active). For CCCCCCC(O)CNCc1ccnc2ccc(OC)cc12 (stereo not drawn), the growth inhibition was 61% (inactive). In the case of Cc1c2cccc(Sc3ccccc3)c2c2c3c(cccc13)[S+](c1ccccc1)C2 (stereo not drawn), the growth inhibition is reported as 98% (active). In the case of C=C1CCC(O)C/C1=C/C=C1\CCCC2(C)C1CCC2C(C)CCCC(C)C (stereo not drawn), the growth inhibition is reported as 57% (inactive). With NC1=NNC2(C(N)=N1)c1ccccc1-c1ccccc12 the growth inhibition was 43% (inactive). With COc1cc2cc3c4cc(OC)c(OC)cc4cc[n+]3c(C)c2cc1OC the growth inhibition was -6% (inactive). For COC(=O)NC1C(C)OC(OC2C/C=C(/C)C3C=CC4C(OC5CC(OC6CC(O)C(OC7CC(O)C(OC)C(C)O7)C(C)O6)C(O)C(C)O5)C(C)CC(C)C4C3(C)/C(O)=C3\C(=O)OC4(CC(C)C(CO)=CC4/C=C\2C)C3=O)CC1(C)[N+](=O)[O-] (stereo not drawn), the growth inhibition was 27% (inactive). In the case of O=C1CSC(c2cccc(Cl)c2)N1c1ccc(-c2ccc(-n3c(-c4ccccc4)nc4ccccc4c3=O)cc2)cc1 (stereo not drawn), the growth inhibition is reported as 83% (active). For CCOC(=O)C(C(=O)OCC)=P(c1ccccc1)(c1ccccc1)c1ccccc1, the growth inhibition was 60% (inactive). For COc1ccc(N=CN(C)C)c(C)c1, the growth inhibition was 97% (active). For Cc1cc(S(=O)(=O)Nc2nnc3cnc4ccccc4n23)c(S)cc1Cl, the growth inhibition was 47% (inactive). With O=C(Oc1ccc2c(c1)CN(Cc1ccccc1)CO2)c1ccccc1 the growth inhibition was 40% (inactive). In the case of CN(C)[C@@H]1C(=O)C(C(N)=O)=C(O)[C@@]2(O)C(=O)C3=C(O)c4c(O)cccc4C[C@H]3C[C@@H]12, the growth inhibition is reported as 99% (active). In the case of O=[N+]([O-])c1ccc2c(c1)/C(=N/N=C1c3ccccc3Cc3ccccc31)c1cc([N+](=O)[O-])cc([N+](=O)[O-])c1-2, the growth inhibition is reported as 98% (active). In the case of Cc1nc2c(Br)cc(Br)cc2c(=O)n1-c1ccccc1NC1OCC(O)C(O)C1O (stereo not drawn), the growth inhibition is reported as 13% (inactive) and 24% (inactive). For Cc1cc(N(CCOS(C)(=O)=O)CCOS(C)(=O)=O)ccc1C=Nc1ccc(-c2nc(Cc3ccccc3)sc2C)cc1, the growth inhibition was -12% (inactive) and 43% (inactive).
